# Rows were chosen to be rich in hits. Some 21% of all compounds tested hit in one or more screens of this group.
# TDP1 cell CPT – DT40-hTDP1 cell growth loss with CPT; chicken DT40 Tdp1-/-;hTDP1 cells + 20 nM CPT, ATP luminescence, 48 h; Potency, µM (doses to about 46.2 µM), actives largely listed as inhibitors; AID 686979; 420,000 compounds, 12% hits; further: nearly all actives have a fitted effect of over 55% in size
#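 Cell growth measured by CellTiter-Glo luminescence after a minimum 48 h, 37 C compound exposure with 20 nM CPT in Tdp1-knockout DT40 cells stably expressing hTDP1, seeded 400/well; qHTS titration format.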
# DRD3 agonist – agonists of human D3 dopamine receptor. max activation, %. D3R DiscoveRx beta-arrestin cells, luminescence, 90 min. 410,000 compounds, 0.58% hits. AID 652048; in the data active means max activation above about 30%
#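 Agonist mode: compounds and dopamine controls were applied to plated cells for 90 min at 37 degrees C after an overnight attachment at 1500 cells/well. Luminescent read-out followed 30 - 60 minutes at room temperature with DiscoveRx detection reagent.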
# ClpP mod – qHTS Assay for Activators of ClpP. ATP-dependent Clp protease proteolytic subunit (Bacillus subtilis (strain 168)), P80244. purified B. subtilis ClpP, FRET peptide cleavage, 20 min. Potency, µM (doses to about 57.5 µM). 340,000 compounds, 1.9% hits; active means well fitted falling curve with a large enough effect; inconclusive means small, poorly fitted or top-dose-only effect; inactive means no such curve, though single readings can be large or run the other way; further: the source files actives as falling curves though it sought activators and does not explain the sign; nearly all actives have a fitted effect of over 65% in size
# Target sequence (P80244 whole entry, looked up): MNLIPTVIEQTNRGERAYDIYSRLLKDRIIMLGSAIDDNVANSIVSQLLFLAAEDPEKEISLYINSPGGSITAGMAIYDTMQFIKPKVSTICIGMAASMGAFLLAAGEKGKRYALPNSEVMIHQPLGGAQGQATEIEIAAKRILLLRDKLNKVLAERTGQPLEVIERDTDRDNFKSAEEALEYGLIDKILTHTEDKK
#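 ClpP 10 microg/mL final, pH 8 Tris/KCl buffer with BSA, glycerol, Tween-20; compound pinned in; FRET-FV substrate; RT 20 min; Ex320/Em430; ΔFRET vs ADEP 5.8 microM, DMSO, no enzyme.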
# DT40 TDP1 no CPT – qHTS for Inhibitors of human tyrosyl-DNA phosphodiesterase 1 (TDP1): qHTS in cells in absence of CPT; DT40 Tdp1-/- hTDP1 cells, no CPT, ATP luminescence, 48 h; Potency, µM (highest dose often 46.2 µM), actives largely listed as inhibitors; 420,000 compounds, 15% hits; further: nearly all actives have a fitted effect of over 55% in size
#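 Seeded 400 DT40-hTDP1 cells/well (vehicle DMSO, no 20 nM CPT); pinned compounds; ≥48 hr at 37 °C; CellTiter-Glo luminescence as viability measure.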
# DRD3 antagonist – blocks the human D3 dopamine receptor; AID 652054; max response, negative = inhibition, %; 360,000 compounds, 2.5% hits; D3R cells, DiscoveRx beta-arrestin luminescence, antagonist mode; active compounds read low; P35462; in the data active means max response below about -50%; inconclusive means no clear call, values can overlap the other calls
#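 Cells plated overnight at 1500 cells/well, then exposed to library compounds with dopamine controls for 90 minutes at 37 degrees C. DiscoveRx reagent added for 30–60 minutes at room temperature; luminescence read, quantitative HTS format.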
# IL1B secr inh – inflammasome signaling inhibition, IL-1 beta readout; 360,000 compounds, 4.7% hits; activity change, % at 57.5 µM; THP-1 LPS/ATP IL-1B secretion, AlphaLISA, 16 h; active compounds read low; in the data active means activity change below about -50%; inconclusive means mostly about -30% to -49%
#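 Secreted IL-1B measured by AlphaLISA bead assay after 16 h compound exposure of THP-1 cells; compounds (final up to 57.5 uM) added 1 h before LPS (250 ng/mL) and ATP (1.25 mM) stimulation; lower signal means less secretion.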
# A number is an active result; – = inactive; ? = inconclusive; · = not tested or not shown; ! = not active in a repeat. Unless noted, the call rests on the fitted dose curve; in most records, active means well fitted inhibition curve with a large enough effect; inconclusive means small, poorly fitted or top-dose-only effect; inactive means flat fitted curve, though single readings scatter.
SMILES,TDP1 cell CPT,DRD3 agonist,ClpP mod,DT40 TDP1 no CPT,DRD3 antagonist,IL1B secr inh
CCN(CC)C(=O)c1cccc(-c2csc(C(O)c3ccc(F)c(F)c3)n2)c1 (centres undefined),23µM,–,–,?,–,–
COc1ccc(NC(=O)Nc2ccccc2F)cc1,8.2µM,–,–,7.94µM,–,–
CCOc1ccccc1OCC(O)CNC (centres undefined),–,–,–,–,–,–
Cc1ccc2oc(=O)c3cnn(CC(=O)N4CCN(c5ccccc5F)CC4)c3c2c1,?,–,–,21µM,·,·
CSc1ccccc1NC(=O)C1(C)CCN1C(=O)Cc1ccc(Cl)cc1Cl (centres undefined),?,–,–,?,–,–
O=C(Nc1ccc(Cc2ccncc2)cc1)c1ccc(Br)o1,–,–,–,–,–,?
COc1ccc(OC)c(Nc2cc(C)nc3ccc(C)cc23)c1,4.6µM,–,·,5.2µM,–,-77
N#Cc1ccc(CN2CCC3(CC2)CCN(C(=O)c2cnccn2)CC3)cc1,–,·,·,–,·,·
Cc1ccc(Cn2cc(CN3CC(N4CCSCC4)CS3(=O)=O)nn2)cc1 (centres undefined),–,–,–,–,–,–
Cc1ccnc(NC(=O)C2CCC(CNc3c(N4CCCC4)c(=O)c3=O)CC2)c1 (centres undefined),–,–,–,?,–,-67
CC(C)c1ccc(C(=O)CC2(O)C(=O)N(CN3CCOCC3)c3ccccc32)cc1 (centres undefined),?,–,–,–,–,–
COc1ccc(C(CC(=O)O)NC(=O)c2cc3ccccc3oc2=O)cc1OC (centres undefined),·,–,–,·,·,·
O=C(NNC(=O)c1cc(Br)c(Br)s1)c1csc(N2CCOCC2)n1,–,–,–,–,–,–
COC(=O)c1cc(-c2ccc(NC(C)=O)cc2)nc2ccccc12,?,–,·,?,–,–
CCN(CC(=O)NCc1cccs1)C(=O)/C=C/c1ccc(OC)c(OC)c1,–,–,?,–,–,–
Cc1c(NC(=O)C(C)Oc2cccc(F)c2)c(=O)n(-c2ccccc2)n1C (centres undefined),–,–,–,–,–,–
CC(C)Oc1cccc(C(=O)C2CCCN(C(=O)c3ccnn3C)C2)c1 (centres undefined),?,–,–,20.6µM,–,–
CC1CCC2C(=O)N(c3ccc(NC4CCN(Cc5ccccc5)CC4)c([N+](=O)[O-])c3)C(=O)C2C1 (centres undefined),?,–,–,16µM,-50,–
CCOc1ccc2[nH]c3c(N4CCC5(CC4)OCCO5)ncnc3c2c1,23µM,–,32µM,23µM,–,?
CCN(CC)S(=O)(=O)c1ccc(N2CCOCC2)c(NC(=O)c2ccc3ccccc3c2)c1,?,–,?,21µM,–,–
CCCc1cc(=O)[nH]c(SCc2nc(-c3ccccc3)no2)n1,–,–,–,–,·,·
Cc1oc(-c2ccc(C(=O)NCc3ccccc3)cc2)nc1CN1CCc2ccccc21,?,–,–,20.6µM,·,·
COc1cc(/C=C2/SC(=S)N(Cc3ccccc3)C2=O)cc(Cl)c1O,16µM,–,–,13µM,–,–
Cc1ccc(S(=O)(=O)N2C3CCCCC3O[C@H]2CC(=O)Oc2ccccc2)cc1 (some centres undefined),?,–,–,–,–,–

# Assay outcomes from PubChem.
